Records with an inconclusive call do not appear. Where a call stands in place of a potency, no number is given. Unmarked numbers belong to inactive results. Activity calls are given as the source filed them. Calls come from the whole dose curve; as a rule, active = well fitted activation curve with a large enough effect in the signal ratio, with a control signal flat; inconclusive = small, poorly fitted or top-dose-only effect, or a change in a side signal; inactive = flat fitted curve, though single readings scatter; the % refers to the signal ratio.

The assay has as its target Thyrotropin receptor (Homo sapiens) (UniProt P16473). Nature of the assay: Secondary Concentration-Response Assay for Agonists of the Thyroid Stimulating Hormone Receptor: HTRF Activity Detection.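 For activation: HEK 293 cells stably expressing human TSHR with RO 20-1724 phosphodiesterase inhibitor.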 In a few lines: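 Orthogonal confirmation in a separate TSHR-transfected HEK 293 line: cells in medium with 10 % FCS and 100 uM RO 20-1724 got compound for 30 min at room temperature. cAMP was measured by HTRF (d2-cAMP/anti-cAMP antibody), 615/660 nm emission.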
Potency is the fitted concentration of half-maximal effect.

Sequence of Thyrotropin receptor (Homo sapiens) (P16473 whole entry, looked up): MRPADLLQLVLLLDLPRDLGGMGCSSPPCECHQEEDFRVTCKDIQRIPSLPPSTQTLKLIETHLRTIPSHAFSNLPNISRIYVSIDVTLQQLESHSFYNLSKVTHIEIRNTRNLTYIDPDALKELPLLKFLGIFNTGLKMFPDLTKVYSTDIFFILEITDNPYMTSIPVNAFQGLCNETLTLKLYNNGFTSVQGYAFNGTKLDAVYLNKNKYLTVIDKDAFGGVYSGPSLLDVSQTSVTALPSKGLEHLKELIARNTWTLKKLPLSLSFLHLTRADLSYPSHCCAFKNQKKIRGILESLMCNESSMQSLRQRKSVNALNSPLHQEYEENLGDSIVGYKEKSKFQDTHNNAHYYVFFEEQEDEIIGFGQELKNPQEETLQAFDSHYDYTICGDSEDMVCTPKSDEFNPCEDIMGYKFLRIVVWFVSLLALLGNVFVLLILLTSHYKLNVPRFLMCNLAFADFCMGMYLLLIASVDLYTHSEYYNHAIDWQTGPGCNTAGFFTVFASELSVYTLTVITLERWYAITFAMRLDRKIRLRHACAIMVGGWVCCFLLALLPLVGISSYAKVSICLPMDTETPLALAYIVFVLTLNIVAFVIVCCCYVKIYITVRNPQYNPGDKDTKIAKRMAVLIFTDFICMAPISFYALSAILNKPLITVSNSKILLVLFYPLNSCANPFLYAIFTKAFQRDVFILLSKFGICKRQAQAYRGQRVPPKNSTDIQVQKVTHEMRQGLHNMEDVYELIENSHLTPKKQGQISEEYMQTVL

On to `COc1ccc(C(=O)N(Cc2ccccc2)Cc2cccs2)c(O)c1`, for which the Potency is 28.2 µM (active). Turning to `O=C(CN(c1ccc2c(c1)OCCO2)S(=O)(=O)c1ccccc1)NCc1ccco1`, the activation was -0.333% [at 0.00035 µM].

`COc1ccc(CN(Cc2ccccc2)S(=O)(=O)c2ccccc2)cc1COc1ccc(NC(C)=O)cc1`: the Potency result was “inactive”. The same measure, in the same setting: as for `COc1ccc(CN2C(=O)N(c3ccccc3)C(=O)C2c2ccccc2)cc1COc1ccc(NC(C)=O)cc1` (centres undefined), the entry is “inactive”. The same measure, in the same setting: as for `O=C(COC(=O)C12CC3CC(CC(O)(C3)C1)C2)NCc1ccco1`, the entry is “inactive”; as for `COc1ccc(C2Nc3ccccc3C(=O)N2Cc2ccccc2)cc1COc1ccccn1` (centres undefined), “inactive”. As for `COc1ccc(C2Nc3ccccc3C(=O)N2Cc2ccc(C(C)(C)C)cc2)cc1COc1ccc(NC(C)=O)cc1` (centres undefined), the Potency entry was “inactive”.

Consider `COc1ccc(C2Nc3ccccc3C(=O)N2Cc2ccccc2)cc1COc1ccc([N+](=O)[O-])cc1` (centres undefined), for which the Potency result is “inactive”.

For `CC(=O)Nc1ccc(OCc2cccc(-c3nc4ccccc4c(=O)n3Cc3ccco3)c2)cc1`, the Potency result is “inactive”.

`COc1ccc(C2Nc3ccccc3C(=O)N2c2ccc(C)cc2)cc1Cn1nnc2ccccc21` (centres undefined): the Potency result is “inactive”. In the case of `COCCNC(=O)C(c1ccc(C)o1)N(C(=O)c1snc(C(N)=O)c1N)c1ccc(C)cc1` (centres undefined), the activation was -0.472% [at 0.00035 µM].

Regarding `CCCC(=O)C1=C(SCC)CC(C)(C)C(C(=O)OC)C1=O` (centres undefined), the activation was 0.0277% [at 0.00035 µM].

Turning to `COc1ccc(C2Nc3ccccc3C(=O)N2Cc2ccccc2C)cc1COc1ccc(NC(C)=O)cc1` (centres undefined), the Potency entry is “inactive”.

Turning to `COc1ccc(C2Nc3ccccc3C(=O)N2Cc2ccco2)cc1` (centres undefined), the Potency entry was “inactive”.

For the origin of these results see PubChem BioAssay AID933 (National Center for Advancing Translational Sciences (NCATS), 2009).
